“And” between values parts separate entries of the source, which are not always exact repeats. Identical values can stand only once. About 5,800 (36%) of roughly 16,000 compounds were called active. Roughly 23% stayed inconclusive and do not appear here. The call rests on the fitted dose curve; in most records, active means well fitted curve in the direction sought with a large enough effect; inconclusive means small, poorly fitted or top-dose-only effect, or effect the other way; inactive means no such curve, though single readings can be large or run the other way. The list shows a part of the results. More than one record can exist for a structure, and the calls need not agree.
What follows are molecules tested against Cytochrome P450 2C19 (Homo sapiens) (UniProt P33261) (assay: Cytochrome panel assay with activity outcomes). Details: recombinant CYP, pro-luciferin dealkylation, luminescence, p450-cyp2c19; series mostly up to 57.1 µM.
Sequence of Cytochrome P450 2C19 (Homo sapiens) (P33261 whole entry, looked up): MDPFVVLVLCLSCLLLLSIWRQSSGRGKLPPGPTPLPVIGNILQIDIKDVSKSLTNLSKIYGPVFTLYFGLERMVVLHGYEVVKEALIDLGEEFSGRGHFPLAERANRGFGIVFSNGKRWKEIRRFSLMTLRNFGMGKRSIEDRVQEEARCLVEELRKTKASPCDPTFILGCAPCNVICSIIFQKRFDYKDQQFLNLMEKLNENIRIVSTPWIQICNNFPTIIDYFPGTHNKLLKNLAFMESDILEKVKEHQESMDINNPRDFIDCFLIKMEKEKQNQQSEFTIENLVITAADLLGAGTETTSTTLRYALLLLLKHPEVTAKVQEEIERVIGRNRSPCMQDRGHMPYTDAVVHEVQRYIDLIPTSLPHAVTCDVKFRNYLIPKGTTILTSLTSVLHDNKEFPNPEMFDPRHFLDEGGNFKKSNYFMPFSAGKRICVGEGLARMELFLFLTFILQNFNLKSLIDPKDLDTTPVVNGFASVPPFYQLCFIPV
With `c1ccc(N2CC[C@@]3(CCCNC3)C2)cc1` the AC50 was “inactive”.
With `CNCCc1ccc(O)c(O)c1` the AC50 was “inactive”.
`CC[C@H](CO)NC(=O)[C@@H]1C=C2c3cccc4c3c(cn4C)C[C@@H]2N(C)C1` was tested, and the AC50 was “inactive”.
With `O=P(O)(O)c1ccccc1` (tested in a mixture with another compound) the activity, negative = inhibition was 41.3% [at 11.4 µM] (inactive).
For `C=C(C)[C@H]1CN[C@H](C(=O)O)[C@@H]1CC(=O)O`, the AC50 was “inactive”.
In the case of `O=C1CS[C@@H](c2ccccc2Cl)c2cc(Cl)ccc2N1`, the AC50 is reported as 25.1 µM (active).
With `N=C(N)SCc1ccc(Cl)c2ccccc12` (tested in a mixture with another compound) the activity, negative = inhibition was -27.8% [at 11.4 µM] (inactive) and -26.6% [at 11.4 µM] (inactive).
With `O=C(O)Cc1ccc([N+](=O)[O-])cc1[N+](=O)[O-]` the activity, negative = inhibition was -28.8% [at 11.4 µM] (inactive).
In the case of `CN1CCc2cccc(Cl)c2CC1`, the AC50 is reported as “inactive”.
`NC[C@@H](CC(=O)O)c1ccc(Cl)cc1` was tested, and the AC50 was “inactive”.
`Nc1nc2ccc(Cl)cc2c2nc(-c3ccco3)nn12` was tested, and the AC50 was “inactive”.
In the case of `O=C(C[n+]1ccc2ccccc2c1)c1ccc2ccc3ccccc3c2c1`, the activity, negative = inhibition is reported as 1.57% [at 11.4 µM] (inactive).
`C[N+]1(C)CCN(c2ccccc2)CC1` was tested, and the AC50 was “inactive”.
For `NN=C(N)N`, the AC50 was “inactive”.
In the case of `C[C@H](N)[C@H](O)c1ccc(O)c(O)c1`, the AC50 is reported as “inactive”.
In the case of `NC(=O)c1ccc(-c2nc(-c3ccc4c(c3)OCO4)c(-c3ccccn3)[nH]2)cc1`, the AC50 is reported as 2.51 µM (active).
For `C[C@H](N)[C@@H](O)c1ccccc1`, the AC50 was “inactive”.
In the case of `CC[C@@H](CO)Nc1nc(NCc2ccccc2)c2ncn(C(C)C)c2n1`, the AC50 is reported as “inactive”.
In the case of `CCCN(CCC)[C@@H]1CCc2c(OC)cccc2[C@@H]1C`, the AC50 is reported as “inactive”.
For `CC(C)c1ccc(C(O)(C(=O)O)c2ccc(C(C)C)cc2)cc1`, the activity, negative = inhibition was 21.5% [at 11.4 µM] (inactive).
With `C=CCN1C(=O)NC(=O)/C(=C/c2cccn2C)C1=O` the AC50 was “inactive”.
For `O=C(CCCN1CCC2(CC1)C(=O)NCN2c1ccccc1)c1ccc(F)cc1`, the AC50 was “inactive and 6.31 µM (active)”.
With `CN1CC[C@@]23c4ccccc4N[C@H]1[C@]21CCN(C)[C@@H]3Nc2ccccc21` the activity, negative = inhibition was 15.2% [at 25.6 µM] (inactive).
With `NP(N)(=O)NC(=O)c1ccc(F)cc1` the AC50 was “inactive”.
For `CC(C)c1ccc(C(c2c(O)c3ccccc3oc2=O)c2c(O)c3ccccc3oc2=O)cc1`, the activity, negative = inhibition was -40.6% [at 11.4 µM] (inactive).
For `CCCn1c(C)c(C(=O)c2ccc3ccccc3c2)c2ccccc21`, the AC50 was 2 µM (active).
For `Cc1sc(NC(=O)C2C3CCC(O3)C2C(=O)O)c(C(=O)OC(C)C)c1-c1ccc(Cl)cc1` (centres undefined), the AC50 was 14.1 µM (active).
For `NC(=NCCc1ccc(I)cc1)SCCCc1cnc[nH]1`, the AC50 was “inactive”.
`N#CCCCC[N+]12CN3CN(CN(C3)C1)C2` was tested, and the activity, negative = inhibition was 19.8% [at 11.4 µM] (inactive).
For `c1cncc([C@@H]2CCCCN2)c1`, the AC50 was “inactive and 2 µM (active)”.
With `CC1(C)N=C(N)N=C(N)N1c1cccc(C(=O)Nc2ccc(S(=O)(=O)F)cc2)c1` the activity, negative = inhibition was 25.1% [at 11.4 µM] (inactive).
In the case of `NC(=O)c1cc(N2CC2)c([N+](=O)[O-])cc1[N+](=O)[O-]`, the AC50 is reported as “inactive”.
In the case of `N#C/C(=C\c1ccc(O)c(O)c1)C(N)=S`, the AC50 is reported as “inactive and 25.1 µM (active)”.
With `Cc1ccc2c(c1)C1CN(C)CCC1N2C(=O)Nc1cccc(Cl)c1` (centres undefined) the AC50 was 25.1 µM (active).
For `CCN1C[C@]2(C)CC[C@@H](O)[C@]34[C@@H]5CC6[C@@H](OC)C[C@@](O)([C@H]5[C@@H]6O)[C@@H](C[C@@H]23)[C@H]14`, the AC50 was “inactive”.
In the case of `O=C(Oc1ccccc1)N1CCC2(CCN(Cc3nccs3)CC2)CC1`, the AC50 is reported as “inactive”.
In the case of `CN(C(=O)Cc1ccc(Cl)c(Cl)c1)[C@@H](CN1CCCC1)c1cccc(OCC(=O)O)c1`, the AC50 is reported as “inactive”.
With `C[N+]12CCC(CC1)[C@@H](OC(=O)C(O)(c1ccccc1)c1ccccc1)C2` the AC50 was “inactive”.
With `CS(=O)(=O)O[C@H]1CN2CCC1CC2` the activity, negative = inhibition was 20.2% [at 11.4 µM] (inactive).
In the case of `c1ccc(N2CC3(CCNCC3)C2)cc1`, the AC50 is reported as “inactive”.
In the case of `Cc1ccc(C2CC(=O)C(C=NCCN3CCN(C(=O)Cc4ccccc4)CC3)=C(O)C2)cc1` (centres undefined), the AC50 is reported as 3.16 µM (active).
In the case of `CC(=O)N[C@@H]1CCSC1=O`, the AC50 is reported as “inactive”.
With `c1ccc(CCN2CCCCCC2)nc1` the activity, negative = inhibition was 38.1% [at 11.4 µM] (inactive).
With `O=C(COc1ccc2ccccc2c1)N1CCN(CC2CC3C=CC2C3)CC1` (centres undefined) the AC50 was 10 µM (active).
For `CC(C)(O)/C=C\C(=O)[C@](C)(O)[C@H]1[C@H](O)C[C@]2(C)[C@@H]3CC=C4[C@@H](C=C(O)C(=O)C4(C)C)[C@]3(C)C(=O)C[C@@]12C`, the activity, negative = inhibition was -7.19% [at 11.4 µM] (inactive).
For `CCCCC1(CCCC)C(=O)NC(=Nc2cccc(C)c2)NC1=O`, the AC50 was 2.24 µM (active).
`NC[C@H](O)c1ccc(O)cc1` was tested, and the AC50 was “inactive”.
With `CCCCn1c(O)c(C=NCCN2CCCCC2)c(=O)[nH]c1=O` the AC50 was “inactive”.
With `CCn1cc(C(=O)O)c(=O)c2cc3c(cc21)OCO3` the AC50 was “inactive”.
For `N#Cc1ccc(CN2CCCC3(CCN(C(=O)Oc4ccccc4)CC3)C2)cc1`, the AC50 was “inactive”.
`Cc1ccc(S(=O)(=O)NCC2CCC(C(=O)N3CCC4(CC3)OCCO4)CC2)cc1` (centres undefined) was tested, and the AC50 was 14.1 µM (active).
For `C(=NC12CN3CN(CN(C3)C1)C2)c1cccs1`, the AC50 was “inactive”.
With `O=C(O)[C@H]1CCN1` the AC50 was “inactive”.
`C[N+](C)(C)[C@H](Cc1c[nH]c(=S)[nH]1)C(=O)O` was tested, and the activity, negative = inhibition was -22.8% [at 11.4 µM] (inactive).
On the % scale 0 is the no-effect control and ±100 the full control effect.
